# Structures can show the parent of a compound that is named as a salt. ± gives the standard deviation of the averaged measurements.
# System: E. coli TESEC Mtb Alr
# Assay: growth (OD600 after 10 h); higher = more growth (less inhibition)
# Conditions: compound 0.1 mM
# Description: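 TESEC Mtb Alr E. coli, or the Alr+ wild-type control, in 384-well plates with Prestwick library compounds at 0.1 mM and 1% DMSO, across arabinose induction levels of 1E3 to 1E7 nM. Growth is read as OD600 after 10 h at 37 °C in triplicate biological replicates.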
# [1] = arabinose 1000 nM, raw OD600 reference: median of DMSO wells 0.294, cell-free background 0.041
# [2] = arabinose 10000 nM, raw OD600 reference: median of DMSO wells 0.264, cell-free background 0.041
# [3] = arabinose 100000 nM, raw OD600 reference: median of DMSO wells 0.201, cell-free background 0.041
# [4] = arabinose 1000000 nM, raw OD600 reference: median of DMSO wells 0.193, cell-free background 0.041
# [5] = arabinose 10000000 nM, raw OD600 reference: median of DMSO wells 0.146, cell-free background 0.041
Structure (SMILES),growth [1],growth [2],growth [3],growth [4],growth [5]
CC[N+](C)(C)c1cccc(O)c1 [Edrophonium chloride],0.294 ± 0.012,0.266 ± 0.004,0.227 ± 0.03,0.192 ± 0.012,0.144 ± 0.0031
N[C@@H]1CONC1=O [D-cycloserine],0.0374 ± 0.00045,0.0389 ± 0.00083,0.277 ± 0.0054,0.155 ± 0.0017,0.132 ± 0.0031
Cc1ccc(S(=O)(=O)NC(=O)NN2CCCCCC2)cc1 [Tolazamide],0.293 ± 0.0069,0.281 ± 0.005,0.249 ± 0.0083,0.186 ± 0.012,0.17 ± 0.0032
NC1CCN(c2c(F)cc3c(=O)c(C(=O)O)cn(C4CC4)c3c2Cl)C1 (stereo not given) [Clinafloxacin],0.0399 ± 0.00042,0.0399 ± 0.00047,0.0418 ± 0.0019,0.03957 ± 5.8e-05,0.04037 ± 0.00015
Clc1ccccc1CN1CCc2sccc2C1 [Ticlopidine hydrochloride],0.0555 ± 0.015,0.0438 ± 0.0013,0.0705 ± 0.024,0.0437 ± 0.00091,0.0565 ± 0.0013
CCCCCN(CCCCC)C(=O)C(CCC(=O)O)NC(=O)c1ccc(Cl)c(Cl)c1 (stereo not given) [Lorglumide sodium salt],0.158 ± 0.01,0.114 ± 0.0014,0.158 ± 0.0084,0.0691 ± 0.00087,0.125 ± 0.0012
CCCCC(CC)CN1CN(CC(CC)CCCC)CC(C)(N)C1 (stereo not given) [Hexetidine],0.259 ± 0.0085,0.309 ± 0.0098,0.228 ± 0.039,0.161 ± 0.014,0.187 ± 0.0073
CCN1CCCC(OC(=O)C(c2ccccc2)c2ccccc2)C1 (stereo not given) [Piperidolate hydrochloride],0.264 ± 0.0065,0.259 ± 0.012,0.161 ± 0.01,0.157 ± 0.0096,0.136 ± 0.0042
